Test results published in PubChem BioAssay (NCATS).
Inconclusive results are not listed. Calls of active or inactive are those of the source. Calls come from the whole dose curve; as a rule, active = well fitted inhibition curve with a large enough effect; inconclusive = small, poorly fitted or top-dose-only effect; inactive = flat fitted curve, though single readings scatter.

Assays:
CRL-7250 = normal cell line; assay: Cytotoxic Profiling of Annotated Libraries Using Quantitative High-Throughput Screening (AID 1296008); conditions: Five cell lines viability, CellTiter-Glo ATP luminescence, 48-72 h; max response: stronger effect = lower value; note: potency is the fitted concentration of half-maximal effect; for max response: % is set by controls: 0 for no effect and ±100 for the full control effect
How it was run: (§1)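 Compounds were pin-transferred onto cells and incubated 48 or 72 hr at 37 degree Celsius, 95% humidity. CellTiter-Glo was added, plates sat 10 min at room temperature, then ATP-coupled luminescence was imaged as the viability read-out.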

HEK293 = assay: as above; conditions: Five cell lines viability, CellTiter-Glo ATP luminescence, 48-72 h; max response: stronger effect = lower value
How it was run: as §1

HaCat [1] = assay: as above; conditions: Five cell lines viability, CellTiter-Glo ATP luminescence, 48-72 h; max response: stronger effect = lower value
How it was run: as §1

NIH3T3 = assay: as above; conditions: Five cell lines viability, CellTiter-Glo ATP luminescence, 48-72 h; max response: stronger effect = lower value
How it was run: as §1

HACAT [2] = assay: qHTS assay to identify novel small-molecules to repurpose for Merkel cell carcinoma treatment (AID 1296009); conditions: MCC and control cell lines, CellTiter-Glo viability, 72 h; at 44.8 µM (top of the series) unless noted
How it was run: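 Viability readout: ATP luminescence (CellTiter-Glo) after 72 hr drug exposure at 37 degree celsius. Dose-response format was 8 points for NPC and 11 points for MIPE; data normalized to in-plate controls.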

KB-3-1 = assay: Cytotoxic Profiling of Annotated Libraries Using Quantitative High-Throughput Screening (AID 1296008); conditions: Five cell lines viability, CellTiter-Glo ATP luminescence, 48-72 h; max response: stronger effect = lower value; note: potency is the fitted concentration of half-maximal effect; for max response: % is set by controls: 0 for no effect and ±100 for the full control effect
How it was run: as §1
Note: nearly all actives have a fitted effect of over 60% in size.

COc1cc(Br)c(S(=O)(=O)Nc2ccc(Cl)c(O[C@@H]3CCN(C)C3)c2)cc1OC
outcome (CRL-7250): inactive | Potency (HEK293): 7.31 µM (active) | outcome (HaCat [1]): inactive | max response (NIH3T3): -15.8% (inactive) | outcome (HACAT [2]): inactive

CNc1cc2[nH]c(=O)n(-c3ccc(NC(=O)NS(=O)(=O)c4ccc(Cl)s4)cc3)c(=O)c2cc1F
outcome (CRL-7250): inactive | max response (HEK293): -0.0272% (inactive) | outcome (HaCat [1]): inactive | max response (NIH3T3): 2.24% (inactive) | outcome (HACAT [2]): inactive

CS(=O)(=O)c1ccc(Oc2cc(F)cc(C#N)c2)c2c1[C@H](O)C(F)(F)C2
outcome (CRL-7250): inactive | max response (HEK293): 1.03% (inactive) | max response (HaCat [1]): -0.258% (inactive) | max response (NIH3T3): -14.9% (inactive)

COc1cc(O)cc(OC2OC(CO)C(O)C(O)C2O)c1 (stereo not drawn)
max response (CRL-7250): -0.834% (inactive) | max response (HEK293): 0.556% (inactive) | max response (HaCat [1]): -5.91% (inactive) | outcome (NIH3T3): inactive

CCc1cc(C(N)=O)ccc1-n1nc(C(C)C)c2c(-n3cnc(-c4cnn(C)c4)c3)ccnc21
Potency (CRL-7250): 4.11 µM (active) | max response (HEK293): -117% (inactive) | max response (HaCat [1]): -102% (inactive) | Potency (NIH3T3): 1.3 µM (active)

CCn1c(N)c(C(=O)NC)c(=O)c2ccc(C#CC(C)(O)COC)nc21 (stereo not drawn)
max response (KB-3-1): 1.64% (inactive)

O=C(Nc1ccc(Cl)cc1)c1ccccc1NCc1ccncc1
max response (CRL-7250): 0.592% (inactive) | max response (HaCat [1]): -24.7% (inactive) | max response (KB-3-1): -12.3% (inactive)

COc1cc(-c2cn(C3CCc4c(F)cccc4N(CC(F)(F)F)C3=O)nn2)ccc1-n1cnc(C)c1 (stereo not drawn)
max response (CRL-7250): -13.5% (inactive) | max response (HaCat [1]): -32.4% (inactive) | max response (KB-3-1): -16.9% (inactive)

CC(=O)O[C@@H]1CC2C(/C=C(\C)C(=O)[C@@]3(O)C[C@@H](C)[C@H](OC(=O)c4ccccc4)C3/C=C/1C)C2(C)C (stereo partly drawn)
outcome (CRL-7250): inactive | max response (HaCat [1]): -1.64% (inactive) | outcome (KB-3-1): inactive | max response (NIH3T3): 1.35% (inactive)
